In all, about 300,000 compounds went through this assay and about 37,000 (12%) were called active. The sample holds actives, similar compounds and a random draw of the others, so the mix is not that of the screen. Values without a mark were called inactive. No stated cut-off is given here; in the data, active means max response mostly above about 13% (no sharp cut-off); inactive means mostly below about 14%.
Experiment: Cycloheximide Counterscreen for Small Molecule Inhibitors of Shiga Toxin; further: read at 38.3 µM for the half of the compounds with a filed dose; 0% is about no effect
Settings: cell reporter, cycloheximide protein synthesis inhibition counterscreen; hits give high values

With COc1cccc(CN(C)CC2CCCN(CCc3ccc(Cl)cc3)C2)c1OC (stereo unspecified) as the molecule, how does the max response read?
Its max response is -1.16%.

Which max response does the source give for Cc1cc(C)cc(NC(=O)CCN2C(=O)c3ccccc3C2=O)c1 here?
Its max response is 7.24%.

For c1n[nH]c(NCc2ccc3c(c2)OCO3)n1, which max response is on record?
The max response was -1.69%.

With CC(C)[C@@H]1COC(c2cccc(C3=N[C@H](C(C)C)CO3)c2)=N1 as the molecule, how does the max response read?
The max response was 33.7% (active).

Which max response does the source give for Cc1ccc(-c2noc(CSc3nnc(-c4cccs4)n3C)n2)cc1 here?
Its max response is 5.33%.

Which max response does the source give for O=C(CSc1ccc(-c2ccco2)nn1)NCc1ccc2c(c1)OCO2 here?
The max response was 3.12%.

With CCCn1c(=N)n(CC(=O)c2ccc(Cl)c(Cl)c2)c2ccccc21 as the molecule, how does the max response read?
Its max response is -0.499%.

With CC(C)Oc1ccc(C(CC(=O)N2CCOCC2)C(C)C)cc1 (stereo unspecified) as the molecule, how does the max response read?
The max response was 0.501%.

With CCN(CC)CCCNC(=O)c1cc(-c2cccc(Cl)c2)on1 as the molecule, how does the max response read?
Its max response is 0.892%.

Which max response does the source give for Cc1ccc(-c2cc(C(=O)N3CCc4ccccc4C3)no2)cc1 here?
Its max response is 10.4%.

With CC[C@@H]1Cc2cc(O)ccc2C2=C1c1ccc(O)cc1C[C@H]2CC as the molecule, how does the max response read?
The max response was -6.86%.

Which max response does the source give for O=C(O)CC(Cc1ccccc1)C(=O)Nc1ccc([N+](=O)[O-])cc1 (stereo unspecified) here?
The max response was 11.6%.

With Cc1cccc(C)c1OCCN1CCOCC1 as the molecule, how does the max response read?
The max response was 0.405%.

For Cc1cccc(NS(=O)(=O)c2ccc([N+](=O)[O-])cc2)n1, which max response is on record?
The max response was -1.49%.

For Cc1c(C(=O)NCC2CCCO2)sc2nc(-c3ccccc3)cn12 (stereo unspecified), which max response is on record?
Its max response is 78.5% (active).

Which max response does the source give for O=C(NNC(=O)c1cc2c(s1)CCCC2)c1ccccc1 here?
The max response was 60.8% (active).

For COc1ccc(S(=O)(=O)Nc2ccc(O)c(Sc3nc4ccccc4s3)c2)cc1, which max response is on record?
The max response was 1.12%.

With Cc1ccccc1C(=O)N1CCC(C(=O)Nc2ccc(S(=O)(=O)N(C)C(C)C)cc2)CC1 as the molecule, how does the max response read?
The max response was 4.98%.

For CCc1ccccc1NC(=O)NCCN1CCCCC1, which max response is on record?
The max response was -2.65%.

For Cc1ccc(NC(=O)CNCc2ccccn2)cc1S(=O)(=O)N(C)C, which max response is on record?
The max response was 19.5%.

For Cc1ccccc1Nc1nc(-c2cccnc2)cs1, which max response is on record?
The max response was 40.6% (active).

For COc1cc(/C=N/NC(=O)CCc2n[nH]c(=O)[nH]c2=O)ccc1O, which max response is on record?
The max response was -0.284%.

Which max response does the source give for CN(C)c1ccc(C(CNC(=O)c2ccc(F)cc2)c2c[nH]c3ccccc23)cc1 (stereo unspecified) here?
The max response was -1.36%.

For COc1ccc(C(=O)CC2C(=O)N(C)C(=O)N(C)C2=O)cc1, which max response is on record?
The max response was 4.98%.

Which max response does the source give for Cn1c(SCC(=O)N2CCOCC2)nnc1-c1ccc2ncccc2c1 here?
Its max response is -0.963%.

For CCN(CC)c1ccc(NC(=O)CCc2nnc3ccc(N4CCCCC4)nn23)c(C)c1, which max response is on record?
Its max response is -1.8%.

Which max response does the source give for O=C(N/N=C/c1c(O)n(C2CC2)c(=S)[nH]c1=O)c1ccccc1 here?
Its max response is 38.1% (active).

Which max response does the source give for CC(C)=C(NC(=O)c1ccco1)C(=O)NCCc1nc2ccccc2[nH]1 here?
The max response was -2.53%.

With Cc1cc(Cl)c(S(=O)(=O)N(C)C)cc1OCC(N)=O as the molecule, how does the max response read?
The max response was 4.25%.

With CCN(CC)S(=O)(=O)c1ccc(N(C)CCc2ccc(OC)c(OC)c2)nc1 as the molecule, how does the max response read?
Its max response is -1.93%.

For Cc1cccc(N2CCN(C(=O)c3cccc(N4C(=O)C5C6C=CC(C6)C5C4=O)c3)CC2)c1C (stereo unspecified), which max response is on record?
The max response was -6.3%.

For Nc1nnnn1/N=C/c1cccc(Br)c1, which max response is on record?
The max response was -1.37%.

Which max response does the source give for COc1cccc(NC(=O)C2CCCN(c3ncnc4c3nc3n4CCCCC3)C2)c1 (stereo unspecified) here?
The max response was 9.28%.

For COc1ccc(C(=O)Nc2ccc(S(=O)(=O)Nc3onc(C)c3C)cc2)cc1OC, which max response is on record?
Its max response is -2.06%.

Which max response does the source give for COCCN(C(=O)C(C)C)c1nnc(-c2ccc(C(C)(C)C)cc2)s1 here?
Its max response is 13.2%.

Which max response does the source give for Cn1c(=O)[nH]c(=O)c2c1nc(N1CCN(C(c3ccccc3)c3ccccc3)CC1)n2CCO here?
The max response was -4.67%.

For O=C(CN1C(=O)/C(=C\c2ccccc2F)SC1=S)Nc1nc2ccccc2s1, which max response is on record?
The max response was 47.4% (active).

For CCOC(=O)CN(C(=O)COc1nc(C)cc(C)c1C#N)c1ccc(Cl)cc1, which max response is on record?
Its max response is 1.33%.

Which max response does the source give for COc1cccc(OC)c1C(=O)Nc1c(C(=O)N2CCN(c3ccccn3)CC2)oc2ccccc12 here?
The max response was -0.82%.

With Cc1nc2ccccc2nc1N/N=C/c1ccc(O)cc1O as the molecule, how does the max response read?
The max response was 25% (active).

With Cc1ccc(CNC(=O)Cc2cn(C)c3ccccc23)cc1 as the molecule, how does the max response read?
Its max response is 11.6%.

With CC(=O)N1c2ccc(S(=O)(=O)N3CCC(C(=O)NC4CCCC(C)C4C)CC3)cc2CC1C (stereo unspecified) as the molecule, how does the max response read?
Its max response is 4.81%.

For CCCCOc1ccc(N(CC(=O)NCC2CCCO2)C(=O)CCC(=O)Nc2cc(C)ccn2)cc1 (stereo unspecified), which max response is on record?
Its max response is -1.91%.

With CCOc1ccc(CN2CCN(CCCc3ccccc3)C(CCO)C2)cc1 (stereo unspecified) as the molecule, how does the max response read?
The max response was -3%.

Which max response does the source give for CCOC(=O)C1CCN(c2ccc(C(=O)O)cc2[N+](=O)[O-])CC1 here?
The max response was -2.89%.

With COC(=O)c1ccc(C(=O)OC)c(NC(=S)N2CCN(c3ccc(F)cc3)CC2)c1 as the molecule, how does the max response read?
The max response was -7.21%.

Which max response does the source give for CCn1c(=S)sc2c(=O)n(CC(=O)Nc3ccc(OC)cc3)c(C)nc21 here?
Its max response is -0.488%.

For COc1ccc(CNC(=O)c2cc(=O)c3c(C)cc(C)cc3o2)cc1, which max response is on record?
The max response was 10.1%.

Which max response does the source give for O=S(=O)(c1ccc(Br)cc1)n1ccc2ccccc21 here?
The max response was -2.94%.

For CCCn1c(SCC(N)=O)nnc1C(C)C, which max response is on record?
The max response was -4.34%.

Which max response does the source give for CC(C)(C)C(=O)c1cnc(Nc2ccccc2)s1 here?
Its max response is 44.2% (active).

For CCOc1ccccc1-c1cc(C(=O)N2CCOCC2)c2ccccc2n1, which max response is on record?
Its max response is -3.29%.

With O=C(N/N=C/c1cc(Cl)cc([N+](=O)[O-])c1O)C(O)(c1ccccc1)c1ccccc1 as the molecule, how does the max response read?
The max response was -1.36%.

For Cc1cc(C)c(C#N)c(SCc2ccccc2C(=O)O)n1, which max response is on record?
Its max response is -3.7%.

Which max response does the source give for CCCNC(=O)c1c(Cl)cnn1-c1ccc(C)cc1 here?
Its max response is 39.1% (active).

For CCn1c(/C=N/NC(=O)c2ccc(OC)cc2)nc2ccccc21, which max response is on record?
The max response was -2.39%.

Which max response does the source give for CN1OC(COC(=O)c2ccc(Cl)cc2)CC1c1ccccc1 (stereo unspecified) here?
Its max response is 66.4% (active).

With O=C(Nc1ccc(O)cc1)c1ccc(NC(=O)c2ccco2)cc1 as the molecule, how does the max response read?
The max response was 31.9% (active).

Which max response does the source give for COC(=O)c1ccccc1NC(=O)c1ccccc1NS(C)(=O)=O here?
Its max response is -1.19%.

For Cc1cc(S(=O)(=O)Nc2ccc(C(=O)NCC(c3ccco3)N3CCCC3)cc2)ccc1F (stereo unspecified), which max response is on record?
Its max response is 0.909%.

Which max response does the source give for O=C(O)c1ccc(NC(=O)C2CCCCC2)cc1 here?
The max response was -1.35%.

For COC(=O)c1sccc1NN1C(=O)c2ccccc2C1=O, which max response is on record?
The max response was 28.6% (active).

With Cc1cccc(C(=O)Nc2ccc(Oc3cnccn3)cc2)c1 as the molecule, how does the max response read?
The max response was 22.6% (active).

Which max response does the source give for O=C(CCCCCNC(=O)c1ccccc1)N/N=C/c1ccccc1 here?
Its max response is 13.5%.

Which max response does the source give for COc1ccc(-c2nn(C)c(=O)c3ccccc23)cc1CNC(=O)C1CCCCC1 here?
The max response was -2.76%.

Which max response does the source give for Cc1cc(C(=O)NC2CCCc3c2cnn3-c2cccc(C)c2C)c(C)o1 (stereo unspecified) here?
Its max response is 0.915%.

Which max response does the source give for O=C(CCC(=O)OCc1ccc(Cl)cc1)Nc1ccccc1 here?
The max response was -2.49%.

Which max response does the source give for COc1cc(N=Cc2c(O)c3ccccc3oc2=O)c(OC)cc1Cl here?
Its max response is 0.554%.

With COc1ccccc1C(=O)N(Cc1ccc(C)o1)C1CCS(=O)(=O)C1 (stereo unspecified) as the molecule, how does the max response read?
The max response was 1.49%.

With C=CCOc1ccc(C(=O)Nc2ccccc2C(=O)N2CCCC2)cc1 as the molecule, how does the max response read?
Its max response is -1.61%.

Which max response does the source give for Cc1cccc(C)c1OC(=O)CSc1nnc(-c2ccccc2)o1 here?
The max response was -2.59%.

For COc1ccc(-c2cc(C(=O)N3CCN(c4ccc(F)cc4)CC3)no2)cc1, which max response is on record?
Its max response is -1.58%.

Which max response does the source give for CCOC(=O)N/N=C/c1cn(Cc2ccccc2Cl)c2ccccc12 here?
Its max response is 4.93%.

Which max response does the source give for CN(NC(=O)c1ccccc1F)c1nc(C(F)(F)F)nc2ccccc12 here?
Its max response is -3.39%.

Which max response does the source give for CC(=O)c1sc(N/N=C/c2ccc(C(C)C)cc2)nc1C here?
Its max response is 43% (active).

With Cc1ccc(Sc2cc(C(=O)c3ccccc3C(=O)O)ccc2[N+](=O)[O-])cc1 as the molecule, how does the max response read?
The max response was -4.78%.

Which max response does the source give for O=C(CN(C(=O)CNC(=O)c1cccs1)c1cccc(F)c1)NC1CCCCC1 here?
Its max response is 0.305%.

With O=c1c(-c2ccccc2)coc2cc(O)ccc12 as the molecule, how does the max response read?
The max response was 51.6% (active).

For Cc1nc2ccccc2c2oc(C(=O)NCC3CCCO3)cc12 (stereo unspecified), which max response is on record?
Its max response is -1.07%.

Which max response does the source give for CC(=O)n1c(C=Nc2ccccc2)c(O)c2ccccc21 here?
The max response was 33.7% (active).

Which max response does the source give for COc1ccc(NS(=O)(=O)c2cc(NC(=O)C3CCCCC3)ccc2N2CCOCC2)cc1 here?
The max response was -4.24%.

For CC(c1nnc(SCC(=O)Nc2sccc2C#N)n1-c1ccc(Cl)cc1)N(C)C (stereo unspecified), which max response is on record?
The max response was -5.17%.

Which max response does the source give for CCNC(=O)CC1C(=O)N(c2ccc(OC)cc2)C(=O)N1CCOC (stereo unspecified) here?
Its max response is -2.06%.

Which max response does the source give for COc1cccc(CN(C)CC(O)COC(c2ccccc2)c2ccccc2C)c1 (stereo unspecified) here?
Its max response is -4.62%.

Which max response does the source give for CC[C@]1(O)CC2CN(CCc3c([nH]c4ccccc34)[C@@](C(=O)OC)(c3cc4c(cc3OC)N(C=O)[C@H]3[C@@](O)(C(=O)OC)[C@H](OC(C)=O)[C@]5(CC)C=CCN6CC[C@]43[C@@H]65)C2)C1 (stereo partly specified) here?
Its max response is -6.26%.

With NC(=O)CCC(NS(=O)(=O)c1ccc(Cl)cc1)C(=O)NCc1ccccc1Cl (stereo unspecified) as the molecule, how does the max response read?
Its max response is -1.61%.

For Cc1ccc(/C=C2/SC(=S)N(CCC(=O)NCCCN3CCOCC3)C2=O)cc1, which max response is on record?
The max response was 11.5% (active).

With Cc1nc(SCC(=O)NC2CCCC2)[nH]c(=O)c1C as the molecule, how does the max response read?
The max response was 0.618%.

For C[C@@]12C(=O)N(c3cccc(Br)c3)C(=O)N1[C@H](c1ccc(Cl)cc1)[C@@H]1C(=O)N(C3CCCCC3)C(=O)[C@@H]12, which max response is on record?
The max response was -2.82%.

Which max response does the source give for COc1cccc(NC(=O)c2ccc(Cn3cc([N+](=O)[O-])cn3)o2)c1 here?
The max response was 1.95%.

Which max response does the source give for O=C(CCn1nnc2ccccc21)OCC(=O)c1ccc([N+](=O)[O-])cc1 here?
Its max response is -6.28%.

Which max response does the source give for O=C(c1ccc(Br)o1)N1CCN(CCOc2ccccc2)CC1 here?
Its max response is -3.01%.

For O=C(NCCCc1ccccc1)C(=O)c1c[nH]c2ccccc12, which max response is on record?
Its max response is 14.7% (active).

Which max response does the source give for O=C(CSc1nnnn1-c1ccc(O)cc1)N1N=C(c2ccc3ccccc3c2)CC1c1ccccc1 (stereo unspecified) here?
Its max response is 6%.

Which max response does the source give for COc1ccc(-c2csc(-c3cccs3)n2)cc1OC here?
Its max response is 59.6% (active).

With OC(COc1ccc2ccccc2c1)CN1CCOCC1 (stereo unspecified) as the molecule, how does the max response read?
Its max response is 24% (active).

From PubChem BioAssay AID2314 (National Center for Advancing Translational Sciences (NCATS), 2010)
